Only some compounds are listed: those with a hit (about 27% of all), similar ones and a draw of the others.
CYP2C19 activ: human CYP2C19 activators, primary screen, biochemical, luminescence; activation factor at 5 µM; recombinant CYP2C19, luciferin-H EGE luminescence; stronger effect = higher value; 0 = fully inhibited enzyme, 1 = untreated enzyme; Cytochrome P450 2C19 (Homo sapiens), P33261; 96,000 tested, under 10 active; AID 1025, 2008;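 active = activation factor of at least 2 at 5 µM in the primary screen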;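 also: 0 = wells with 2.5 mM tranylcypromine and 1 = vehicle-only wells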
CYP2C9 inhib: blockers of cytochrome P450 2C9 activity – biochemical, luminescence, ADME assay, primary screen; P11712; CYP2C9 Supersomes, luciferin-H conversion; inhibition, % at 5 µM; 96,000 tested, 20% active;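 active = blocking of liver enzyme CYP2C9 beyond about 50% at 5 µM, limit read from the data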
CYP2C19 inh: blockers of cytochrome P450 2C19 activity – biochemical, luminescence, ADME assay, primary screen; P33261; CYP2C19 Supersomes, luciferin-H EGE luminescence, 30 min; inhibition, % at 5 µM; 96,000 tested, 21% active;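 active = CYP2C19 inhibition above a set limit at 5 µM in the primary screen, cut at about 50% in these data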;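 also: plate controls were negative control wells for no effect and 2.5 mM tranylcypromine positive control for full effect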
EphB4 antag: EphB4-ephrin-B2 interaction antagonists, primary screen, biochemical, TNYL-RAW peptide probe, fluorescence polarization. Ephrin type-B receptor 4 (Homo sapiens), P54760. inhibition, % at 7 µM. EphB4 LBD / TNYL-RAW-Alexa532 peptide. 97,000 tested, 0.15% active;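 active = inhibition above the screen-wide mean inhibition plus 3 SD, cut at about 15% in these data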;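 also: 0% = DMSO wells and 100% = excess unlabeled TNYL-RAW peptide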
Target sequence (P54760 whole entry, looked up, the tested form may be a part): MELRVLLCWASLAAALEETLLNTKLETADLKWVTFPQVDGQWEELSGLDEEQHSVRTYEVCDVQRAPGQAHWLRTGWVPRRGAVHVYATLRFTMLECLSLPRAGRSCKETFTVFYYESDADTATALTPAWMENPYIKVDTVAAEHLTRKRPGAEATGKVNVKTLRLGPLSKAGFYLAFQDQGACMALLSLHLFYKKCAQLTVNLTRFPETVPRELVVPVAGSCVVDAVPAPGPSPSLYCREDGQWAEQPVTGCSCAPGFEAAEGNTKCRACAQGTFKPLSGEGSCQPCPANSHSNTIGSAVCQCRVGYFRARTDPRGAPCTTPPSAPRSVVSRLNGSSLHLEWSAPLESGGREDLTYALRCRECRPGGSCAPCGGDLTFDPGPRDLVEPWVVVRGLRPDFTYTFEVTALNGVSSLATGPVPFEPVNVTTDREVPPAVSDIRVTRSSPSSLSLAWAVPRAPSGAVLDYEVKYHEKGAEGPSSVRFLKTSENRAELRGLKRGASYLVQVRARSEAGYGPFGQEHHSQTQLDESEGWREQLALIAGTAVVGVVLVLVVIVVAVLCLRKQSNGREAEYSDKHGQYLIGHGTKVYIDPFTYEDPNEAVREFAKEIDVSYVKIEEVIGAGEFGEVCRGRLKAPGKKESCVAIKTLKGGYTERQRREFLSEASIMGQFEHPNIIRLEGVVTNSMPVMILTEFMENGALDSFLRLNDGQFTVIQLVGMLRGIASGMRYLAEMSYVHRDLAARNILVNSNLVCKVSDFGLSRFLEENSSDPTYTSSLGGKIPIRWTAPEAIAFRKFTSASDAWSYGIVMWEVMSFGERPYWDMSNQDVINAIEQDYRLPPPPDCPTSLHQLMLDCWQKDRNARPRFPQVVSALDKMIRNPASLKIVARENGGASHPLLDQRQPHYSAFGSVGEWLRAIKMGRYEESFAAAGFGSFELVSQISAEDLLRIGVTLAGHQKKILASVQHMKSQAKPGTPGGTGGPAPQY
CYP2C9 act: human CYP2C9 activators, primary screen, biochemical, luminescence; Cytochrome P450 2C9 (Homo sapiens), P11712; activation factor at 5 µM; 96,000 tested, 1.4% active; recombinant CYP2C9, luciferin-H conversion; stronger effect = higher value; factor 1 = untreated enzyme, 0 = blocked;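 active = activation factor of 2 or more for CYP2C9 at a 5 µM dose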;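 also: 0 = sulfaphenazole-blocked wells and 1 = vehicle-only wells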
* = called active by the depositor.

Screening CC(C)NC(=O)Cc1ccc(Br)cc1 returned CYP2C19 activ 0.6, CYP2C9 inhib -3.5, CYP2C19 inh 42.1, EphB4 antag -6.4 and CYP2C9 act 1.
For Cn1c(Cl)nc2c1c(=O)n(Cc1cccc(Br)c1)c(=O)n2C the results were CYP2C19 activ 0.1, CYP2C9 inhib 38.9, CYP2C19 inh 94.1*, EphB4 antag -2.7 and CYP2C9 act 0.6.
Screening CC(=O)c1cccc(NC(=O)Nc2ccc3c(c2)N(C)C(=O)CS3)c1 returned CYP2C19 activ 0.3, CYP2C9 inhib 59.4*, CYP2C19 inh 67.9*, EphB4 antag -3.9 and CYP2C9 act 0.4.
C[C@@]12CC(=O)NC1N(C(=O)c1cccc(C(F)(F)F)c1)C(c1ccccc1OC(=O)c1cccc(C(F)(F)F)c1)C2 (stereo partly specified) was read as CYP2C19 activ 0.5, CYP2C9 inhib 94.5*, CYP2C19 inh 47.9, EphB4 antag 0.1 and CYP2C9 act 0.1.
O=[N+]([O-])c1ccc(Sc2nnnn2-c2ccccc2)c(Cl)c1 was read as CYP2C19 activ 0, CYP2C9 inhib 68.5*, CYP2C19 inh 98.3*, EphB4 antag -0.5 and CYP2C9 act 0.3.
For Cc1ccc(NC(=O)CN(C)S(=O)(=O)c2cccs2)cc1C the results were CYP2C19 activ 0.2, CYP2C9 inhib 17.2, CYP2C19 inh 78.6*, EphB4 antag 2.5 and CYP2C9 act 0.8.
`CCN1CCN(c2nc(C)nc3c2sc(=S)n3C)CC1` gave CYP2C19 activ 1, CYP2C9 inhib 9.2, CYP2C19 inh -4.8, EphB4 antag -8.7 and CYP2C9 act 0.9.
For CN(C)CCSc1nnc(-c2ccccc2)o1 the results were CYP2C19 activ 1.1, CYP2C9 inhib -14.2, CYP2C19 inh -9.7 and CYP2C9 act 1.1.
For COc1ccc(C)cc1S(=O)(=O)Nc1ccc(F)c(Cl)c1 the results were EphB4 antag -3.1.
CC1CCc2nc3ccc(S(=O)(=O)N4CCC(C(=O)N5CCCCC5)CC4)cc3c(C(=O)O)c2C1 (stereo unspecified) was read as CYP2C19 activ 1.1, CYP2C9 inhib -0.3, CYP2C19 inh -5.6, EphB4 antag -5.5 and CYP2C9 act 1.
For CN(C)CCCNC(=O)c1ccc(-c2ccccc2)cc1 the results were CYP2C19 activ 1, CYP2C9 inhib 29.1, CYP2C19 inh 2.2, EphB4 antag -3.5 and CYP2C9 act 0.7.
For CCc1nccn1S(=O)(=O)c1ccc(OC)c(C)c1C the results were CYP2C19 activ 0.3, CYP2C9 inhib -8.9, CYP2C19 inh 71.0*, EphB4 antag -2.8 and CYP2C9 act 1.1.
c1cncc(CNc2ccc3c(c2)OCO3)c1 was read as CYP2C19 activ 0.1, CYP2C9 inhib 83.2*, CYP2C19 inh 88.6*, EphB4 antag 3.9 and CYP2C9 act 0.2.
Screening Cc1ccc(-c2csc(NC(=O)c3cccc([N+](=O)[O-])c3)n2)cc1 returned CYP2C19 activ 1.1, CYP2C9 inhib -9.7, CYP2C19 inh -8.3, EphB4 antag -7.7 and CYP2C9 act 1.1.
Screening Nc1cc(N)c(OCC(F)(F)F)cc1OCC(F)(F)F returned CYP2C19 activ 0.3, CYP2C9 inhib 54.9*, CYP2C19 inh 74.5*, EphB4 antag -1.4 and CYP2C9 act 0.5.
O=C(CSc1nccn1-c1ccc(Cl)cc1)Nc1ccc2c(c1)OCO2 was read as CYP2C19 activ 0.3, CYP2C9 inhib 53.5*, CYP2C19 inh 68.8*, EphB4 antag -4.5 and CYP2C9 act 0.5.
Screening CCCC(c1nnnn1Cc1ccccc1)N1CCN(c2ccccc2OC)CC1 (stereo unspecified) returned CYP2C19 activ 0.4, CYP2C9 inhib 48.7, CYP2C19 inh 56.9*, EphB4 antag -7.5 and CYP2C9 act 0.5.
COc1ccc(-c2cc(C(=O)NCc3cccnc3)no2)cc1OC was read as CYP2C19 activ 1, CYP2C9 inhib 14.5, CYP2C19 inh -2.2, EphB4 antag -8.9 and CYP2C9 act 0.9.
`O=C(CCSc1nnc(-c2ccco2)o1)Nc1ccccc1` gave CYP2C19 activ 0.2, CYP2C9 inhib 28.0, CYP2C19 inh 78.7*, EphB4 antag 9.3 and CYP2C9 act 0.7.
Screening CCSC1=C(C#N)C2(CCCC2)C(C#N)=C(N)N1 returned CYP2C19 activ 0, CYP2C9 inhib 95.1*, CYP2C19 inh 95.3*, EphB4 antag 2.3 and CYP2C9 act 0.
For O=C(CSc1nnc(-c2ccncc2)n1Cc1ccco1)Nc1nc(-c2ccccc2)cs1 the results were CYP2C19 activ 0.9, CYP2C9 inhib 38.2, CYP2C19 inh 13.1, EphB4 antag 0.8 and CYP2C9 act 0.6.
For COC(=O)c1cc(C(=O)c2ccc(Cl)cc2Cl)cn1C the results were CYP2C19 activ 0.4, CYP2C9 inhib 14.3, CYP2C19 inh 57.9*, EphB4 antag 0.2 and CYP2C9 act 0.9.
COC(=O)c1cc(Cl)c(NS(=O)(=O)c2ccccc2)cc1OC was read as CYP2C19 activ 0.1, CYP2C9 inhib 91.5*, CYP2C19 inh 92.3* and CYP2C9 act 0.1.
`COc1ccccc1NC(=O)CN1CCC(n2c(C)nc3cc(F)ccc32)CC1` gave CYP2C19 activ 0.6, CYP2C9 inhib 3.4, CYP2C19 inh 36.8, EphB4 antag 5.0 and CYP2C9 act 1.
COC(=O)c1cccc(Oc2nc3c(c(=O)n(C)c(=O)n3C)n2C(C)C)c1 was read as CYP2C19 activ 0.7, CYP2C9 inhib 74.8*, CYP2C19 inh 34.5, EphB4 antag 4.8 and CYP2C9 act 0.3.
Cc1nc2c(sc3nc4c(cc32)COC(C)(C)C4)c(=O)n1Cc1ccccc1 was read as CYP2C19 activ 0.7, CYP2C9 inhib 39.6, CYP2C19 inh 28.3, EphB4 antag -9.0 and CYP2C9 act 0.6.
Screening CC1CCCCC1NC(=O)C1CCN(S(=O)(=O)N2CCOCC2)CC1 (stereo unspecified) returned CYP2C19 activ 1, CYP2C9 inhib 4.7, CYP2C19 inh -0.9, EphB4 antag -8.5 and CYP2C9 act 1.
O=C(CN1C(=O)NC2(CCCCCC2)C1=O)N1CCC(Cc2ccccc2)CC1 was read as EphB4 antag 3.0.
Screening Cc1ccc(N(C(=O)c2ccccn2)C2(C(=O)NC3CCCC3)CCCCC2)cc1 returned CYP2C19 activ 0.6, CYP2C9 inhib 92.6*, CYP2C19 inh 37.0, EphB4 antag 7.7 and CYP2C9 act 0.1.
CCNC(=O)N1C(=O)C2(OCCO2)c2cc(Br)ccc21 was read as CYP2C19 activ 0.9, CYP2C9 inhib -0.8, CYP2C19 inh 14.7, EphB4 antag 0.4 and CYP2C9 act 1.

From PubChem BioAssay
